PubChem BioAssay (EPA / NIEHS)
Calls of active or inactive are those of the source. The calls were made as follows: active = hit-call score of the fitted dose curve at least 0.9, where 1 is the maximum; inactive = score below 0.9.

How the values were obtained:
[1] = read-out: catalase (CAT), CAT (gene 847); assay: LTEA_HepaRG_CAT: Life Technologies and Expression Analysis (LTEA) Assay for catalase (CAT) using HepaRG (AID 2283452); conditions: mRNA level, 48 h; actives raise or lower the signal;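 as to AC50: TaqMan qRT-PCR signal normalized to ACTB GAPDH and POLR2A housekeeping genes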
How it was run: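 Expression of CAT was quantified by TaqMan qRT-PCR with ACTB/GAPDH/POLR2A normalization after 48 h chemical exposure of HepaRG. Eight-point half-log series, top 100 uM, in 0.5% DMSO; gain or loss fitted against vehicle.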

[2] = read-out: flavin-containing dimethylaniline monooxygenases 3 (FMO3), FMO3 (gene 2328); assay: LTEA_HepaRG_FMO3: Life Technologies and Expression Analysis (LTEA) Assay for flavin-containing dimethylaniline monooxygenases 3 (FMO3) using HepaRG (AID 2283453); conditions: mRNA level, 48 h; actives raise or lower the signal;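 as to AC50: differentiated human HepaRG liver cells in serum-free induction medium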
How it was run: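 Eight-point concentration-response in serum-free HepaRG cultures (top 100 uM, 0.5% DMSO, 48 h). Read-out: FMO3 mRNA level normalized to three endogenous control genes, fitted bidirectionally versus vehicle.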

[3] = read-out: Cytochrome P450 (CYP1A1), CYP1A1 (gene 1543); assay: LTEA_HepaRG_CYP1A1: Life Technologies and Expression Analysis (LTEA) Assay for Cytochrome P450 (CYP1A1) using HepaRG (AID 2283454); conditions: mRNA level, 48 h; actives raise or lower the signal
How it was run: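 HepaRG, 48 h post-plating switched to serum-free induction medium; 8-pt conc-response (top 100 uM, half-log, 0.5% DMSO), duplicates, 48 h. Lysis in RLT, TaqMan qRT-PCR for CYP1A1; gain or loss vs DMSO.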

[4] = read-out: CFLAR gene, CFLAR (gene 8837); assay: LTEA_HepaRG_CFLAR: Life Technologies and Expression Analysis (LTEA) Assay for CFLAR gene using HepaRG (AID 2283455); conditions: mRNA level, 48 h; actives raise or lower the signal
How it was run: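 Transcript level by qRT-PCR (normalized to ACTB, GAPDH and POLR2A) after 48 h chemical exposure of HepaRG cells, top concentration 100 uM with half-log steps, 0.5% DMSO vehicle, duplicates; fitted bidirectionally against DMSO baseline.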

[5] = read-out: Forkhead box O1 (FOXO1), FOXO1 (gene 2308); assay: LTEA_HepaRG_FOXO1: Life Technologies and Expression Analysis (LTEA) Assay for Forkhead box O1 (FOXO1) using HepaRG (AID 2283456); conditions: mRNA level, 48 h; actives raise or lower the signal
How it was run: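 FOXO1 transcript quantified by qRT-PCR after 48 h chemical exposure (top 100 uM, half-log steps, 0.5% DMSO) of HepaRG cells, housekeeping-normalized (ACTB/GAPDH/POLR2A). Changes fitted in both directions relative to vehicle.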

[6] = CEETOX_H295R_TESTO: CeeTox H295R High-throughput Steroidogenesis Assay for Testosterone (TESTO) (AID 2283457); conditions: actives raise or lower the signal;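 as to AC50: cells exposed to chemicals for 48 h before medium collection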
How it was run: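 H295R, passage ≤10, 48 h dosing; media extracted with MTBE → HPLC-MS/MS for testosterone; 7-pt standard curve sets LLOQ/ULOQ; bidirectional fit vs DMSO; MTT viability same wells.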

[7] = read-out: growth arrest and DNA damage 45 (GADD45A), GADD45A (gene 1647); assay: LTEA_HepaRG_GADD45A: Life Technologies and Expression Analysis (LTEA) Assay for growth arrest and DNA damage 45 (GADD45A) using HepaRG (AID 2283458); conditions: mRNA level, 48 h; actives raise or lower the signal
How it was run: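 HepaRG, 48 h exposure, 8 conc. (top 100 uM, half-log steps), 0.5% DMSO vehicle, duplicates. Read-out: qRT-PCR mRNA level, housekeeping-normalized (ACTB/GAPDH/POLR2A). Curves fit bidirectionally vs DMSO baseline.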

[8] = read-out: Forkhead box O3 (FOXO3), FOXO3 (gene 2309); assay: LTEA_HepaRG_FOXO3: Life Technologies and Expression Analysis (LTEA) Assay for Forkhead box O3 (FOXO3) using HepaRG (AID 2283459); conditions: mRNA level, 48 h; actives raise or lower the signal
How it was run: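 FOXO3 transcript measured by qRT-PCR (normalized to ACTB, GAPDH, POLR2A) after 48 h exposure of HepaRG cells in serum-free induction medium. Duplicates, eight half-log concentrations up to 100 uM, 0.5% DMSO; gain or loss fitted against DMSO.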

[9] = read-out: ABC Transporter (ABCB1), ABCB1 (gene 5243); assay: LTEA_HepaRG_ABCB1: Life Technologies and Expression Analysis (LTEA) Assay for ABC Transporter (ABCB1) using HepaRG (AID 2283460); conditions: mRNA level, 48 h; actives raise or lower the signal
How it was run: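 ABCB1 transcript level measured by TaqMan qRT-PCR against three housekeeping genes after 48 h chemical exposure of differentiated HepaRG cells. Top concentration 100 uM, half-log steps, eight points, 0.5% DMSO vehicle; bidirectional fit relative to DMSO.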

[10] = read-out: growth arrest and DNA damage 45 (GADD45B), GADD45B (gene 4616); assay: LTEA_HepaRG_GADD45B: Life Technologies and Expression Analysis (LTEA) Assay for growth arrest and DNA damage 45 (GADD45B) using HepaRG (AID 2283461); conditions: mRNA level, 48 h; actives raise or lower the signal
How it was run: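 HepaRG, ~100,000 cells/well, 48 h plating; serum-free induction medium; cpd 100 uM top, half-log x8, 0.5% DMSO, duplicate, 48 h; lysis in RLT, RNA isolation, qRT-PCR; norm ACTB/GAPDH/POLR2A; bidirectional fit vs DMSO.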

[11] = read-out: ABC Transporter (ABCC3), ABCC3 (gene 8714); assay: LTEA_HepaRG_ABCC3: Life Technologies and Expression Analysis (LTEA) Assay for ABC Transporter (ABCC3) using HepaRG (AID 2283462); conditions: mRNA level, 48 h; actives raise or lower the signal
How it was run: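 Human HepaRG, 48 h dosing, 8-pt half-log series from 100 uM, 0.5% DMSO vehicle, duplicates. ABCC3 mRNA by TaqMan qRT-PCR, housekeeping-normalized; bidirectional curve fit vs DMSO.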

[12] = read-out: ABC Transporter (ABCB11), ABCB11 (gene 8647); assay: LTEA_HepaRG_ABCB11: Life Technologies and Expression Analysis (LTEA) Assay for ABC Transporter (ABCB11) using HepaRG (AID 2283463); conditions: mRNA level, 48 h; actives raise or lower the signal
How it was run: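 ABCB11 transcript levels quantified by TaqMan qRT-PCR against three housekeeping genes after 48 h chemical exposure of HepaRG cultures. Concentrations up to 100 uM in half-log steps, 0.5% DMSO vehicle; both induction and suppression scored.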

[13] = read-out: ABC Transporter (ABCC2), ABCC2 (gene 1244); assay: LTEA_HepaRG_ABCC2: Life Technologies and Expression Analysis (LTEA) Assay for ABC Transporter (ABCC2) using HepaRG (AID 2283464); conditions: mRNA level, 48 h; actives raise or lower the signal
How it was run: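 HepaRG, 48 h post-plating; serum-free induction medium; cpd 8-pt, 100 uM top, half-log, 0.5% DMSO, duplicate, 48 h. Readout: ABCC2 mRNA by qRT-PCR, norm. ACTB/GAPDH/POLR2A. Bidirectional fit vs DMSO baseline.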

[14] = read-out: Broad substrate specificity ATP-binding cassette transporter ABCG2 (Homo sapiens) (UniProt Q9UNQ0); assay: LTEA_HepaRG_ABCG2: Life Technologies and Expression Analysis (LTEA) Assay for ABC Transporter (ABCG2) using HepaRG (AID 2283465); conditions: mRNA level, 48 h; actives raise or lower the signal
How it was run: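 ABCG2 transcript was quantified by TaqMan qRT-PCR against three housekeeping genes in HepaRG cells. Cells were treated in duplicate for 48 h across an 8-point half-log series up to 100 uM, with 0.5% DMSO vehicle. Gain or loss versus DMSO was fit.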

[15] = read-out: ATP-citrate lyase (ACLY), ACLY (gene 47); assay: LTEA_HepaRG_ACLY: Life Technologies and Expression Analysis (LTEA) Assay for ATP-citrate lyase (ACLY) using HepaRG (AID 2283466); conditions: mRNA level, 48 h; actives raise or lower the signal
How it was run: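 ACLY mRNA quantified by qRT-PCR on Fluidigm arrays against three housekeeping genes, after 48 h chemical treatment of HepaRG cells (top concentration 100 uM, half-log steps, 0.5% DMSO vehicle). Up- or down-regulation fitted relative to DMSO.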

[16] = read-out: Peroxisomal acyl-coenzyme A oxidase 1 (ACOX1) gene, ACOX1 (gene 51); assay: LTEA_HepaRG_ACOX1: Life Technologies and Expression Analysis (LTEA) Assay for Peroxisomal acyl-coenzyme A oxidase 1 (ACOX1) gene using HepaRG (AID 2283467); conditions: mRNA level, 48 h; actives raise or lower the signal
How it was run: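 ACOX1 transcript levels were quantified by TaqMan qRT-PCR against three housekeeping genes after 48 h chemical exposure of differentiated human HepaRG cells. Exposure used eight half-log steps topping at 100 uM, 0.5% DMSO vehicle, in duplicate. Bidirectional curve fits were made relative to DMSO.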

[17] = read-out: Alkaline Phosphatase, Placental (ALPP) gene, ALPP (gene 250); assay: LTEA_HepaRG_ALPP: Life Technologies and Expression Analysis (LTEA) Assay for Alkaline Phosphatase, Placental (ALPP) gene using HepaRG (AID 2283468); conditions: mRNA level, 48 h; actives raise or lower the signal;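 as to AC50: differentiated human HepaRG liver cells in serum-free induction medium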
How it was run: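 HepaRG, 48 h plating then 48 h dosing, serum-free induction medium, 0.5% DMSO. 8 conc, half-log, max 100 uM, duplicates. Endpoint: ALPP transcript by qRT-PCR, housekeeping-normalized; gain or loss fitted vs DMSO.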

[18] = read-out: Bcl-2 (BAD) gene, BAD (gene 572); assay: LTEA_HepaRG_BAD: Life Technologies and Expression Analysis (LTEA) Assay for Bcl-2 (BAD) gene using HepaRG (AID 2283469); conditions: mRNA level, 48 h; actives raise or lower the signal
How it was run: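 Read-out: qRT-PCR of BAD mRNA, normalized to three housekeeping genes. Human HepaRG cultures got 48 h chemical exposure in 0.5% DMSO, duplicate eight-point half-log series topping at 100 uM. Gain or loss of signal fitted versus DMSO vehicle.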

[19] = read-out: Bcl-2 (BAX) gene, BAX (gene 581); assay: LTEA_HepaRG_BAX: Life Technologies and Expression Analysis (LTEA) Assay for Bcl-2 (BAX) gene using HepaRG (AID 2283470); conditions: mRNA level, 48 h; actives raise or lower the signal
How it was run: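 qRT-PCR read-out of BAX mRNA, normalized to three housekeeping genes, after 48 h chemical exposure of human HepaRG cells in serum-free induction medium; eight-point half-log series, top 100 uM, 0.5% DMSO vehicle; bidirectional fit versus DMSO.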

[20] = read-out: adenosine kinase (ADK) gene, ADK (gene 132); assay: LTEA_HepaRG_ADK: Life Technologies and Expression Analysis (LTEA) Assay for adenosine kinase (ADK) gene using HepaRG (AID 2283471); conditions: mRNA level, 48 h; actives raise or lower the signal
How it was run: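 ADK expression quantified by qRT-PCR, normalised to three housekeeping genes, after 48 h exposure of HepaRG cells to eight concentrations (top 100 uM, half-log steps, duplicate, 0.5% DMSO). Up- or down-regulation fitted relative to vehicle.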

Measured: AC50

Sequence of Broad substrate specificity ATP-binding cassette transporter ABCG2 (Homo sapiens) (Q9UNQ0 whole entry, looked up): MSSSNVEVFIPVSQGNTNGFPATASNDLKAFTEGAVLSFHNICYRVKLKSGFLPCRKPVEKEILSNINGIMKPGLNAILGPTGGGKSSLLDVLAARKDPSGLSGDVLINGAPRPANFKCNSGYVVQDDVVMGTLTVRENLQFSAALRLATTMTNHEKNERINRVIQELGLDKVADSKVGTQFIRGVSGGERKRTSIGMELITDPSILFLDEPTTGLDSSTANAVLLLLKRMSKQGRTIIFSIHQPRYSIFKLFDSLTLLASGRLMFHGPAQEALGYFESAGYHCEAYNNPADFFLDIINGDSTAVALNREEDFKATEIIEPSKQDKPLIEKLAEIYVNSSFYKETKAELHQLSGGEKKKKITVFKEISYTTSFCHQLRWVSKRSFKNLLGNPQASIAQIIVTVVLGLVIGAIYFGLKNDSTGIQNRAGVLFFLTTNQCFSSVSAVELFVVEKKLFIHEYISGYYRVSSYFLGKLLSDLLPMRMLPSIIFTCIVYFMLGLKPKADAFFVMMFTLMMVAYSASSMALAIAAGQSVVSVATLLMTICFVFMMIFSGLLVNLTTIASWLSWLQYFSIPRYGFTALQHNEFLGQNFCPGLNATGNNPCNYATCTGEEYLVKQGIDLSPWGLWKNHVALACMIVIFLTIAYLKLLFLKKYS

O=C(Nc1ccccc1)c1ccccc1I
active: [2] 50 µM | [3] 27.7 µM | [8] 14.6 µM | [10] 17.1 µM | [12] 23.3 µM | [14] 11.7 µM
inactive: all other assays above

Nc1ccc(Oc2ccc(N)cc2)cc1
active: [3] 37.5 µM
not listed: [5] | [6] | [13]
inactive: all other assays above

Clc1ccccc1Cl
not listed: [3] | [6]
inactive: all other assays above

OCCCBr
not listed: [4] | [6]
inactive: all other assays above

CCCCCOC(=O)c1ccccc1C(=O)OCCCCC
not listed: [3] | [6]
inactive: all other assays above

C[C@]12C=CC3=C4CCC(=O)C=C4CC[C@H]3[C@@H]1CC[C@@H]2O
active: [1] 50 µM | [2] 20.3 µM | [6] 83 µM | [12] 27.3 µM | [17] 24.4 µM | [20] 68.2 µM
not listed: [3] | [5]
inactive: all other assays above

Oc1ccccc1Cl
not listed: [4] | [6]
inactive: all other assays above

Nc1ccc([N+](=O)[O-])cc1
not listed: [3] | [6]
inactive: all other assays above

CS(=O)(=O)NC(=O)c1cc(Oc2ccc(C(F)(F)F)cc2Cl)ccc1[N+](=O)[O-]
active: [9] 0.644 µM | [12] 50 µM | [13] 6.32 µM
not listed: [3] | [6]
inactive: all other assays above

c1ccc(N=Nc2ccccc2)cc1
active: [3] 36.6 µM
not listed: [4] | [5] | [6]
inactive: all other assays above

CN(C)c1ccc(C(=O)c2ccc(N(C)C)cc2)cc1
active: [2] 50 µM | [3] 14.6 µM | [17] 3.13 µM
not listed: [4] | [6]
inactive: all other assays above

COP(=S)(OC)SCN1C(=O)c2ccccc2C1=O
active: [3] 30.9 µM
not listed: [4] | [5] | [6]
inactive: all other assays above

O=C(Oc1ccc(Br)cc1)N1CCN2CCC1CC2
active: [3] 65.1 µM | [15] 73.5 µM
not listed: [4] | [5] | [6] | [12]
inactive: all other assays above

CC(C)COC(=O)c1ccccc1C(=O)OCC(C)C
active: [3] 59.1 µM
not listed: [4] | [5] | [6]
inactive: all other assays above
